Laboratory results taken from PubChem BioAssay.

target: Pro-neuregulin-1, membrane-bound isoform (Homo sapiens) (UniProt Q02297); assay: small molecules binding neuregulin-1 protein – biochemical, small-molecule microarray, fluorescence 635/667, psychiatric disease protein project, primary screen (AID 1075); details: NRG1 binding, 635 nm fluorescence, higher = more signal;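 note: score combines 667 nm spot fluorescence with signal to noise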
Sequence (Q02297 whole entry, looked up, canonical isoform): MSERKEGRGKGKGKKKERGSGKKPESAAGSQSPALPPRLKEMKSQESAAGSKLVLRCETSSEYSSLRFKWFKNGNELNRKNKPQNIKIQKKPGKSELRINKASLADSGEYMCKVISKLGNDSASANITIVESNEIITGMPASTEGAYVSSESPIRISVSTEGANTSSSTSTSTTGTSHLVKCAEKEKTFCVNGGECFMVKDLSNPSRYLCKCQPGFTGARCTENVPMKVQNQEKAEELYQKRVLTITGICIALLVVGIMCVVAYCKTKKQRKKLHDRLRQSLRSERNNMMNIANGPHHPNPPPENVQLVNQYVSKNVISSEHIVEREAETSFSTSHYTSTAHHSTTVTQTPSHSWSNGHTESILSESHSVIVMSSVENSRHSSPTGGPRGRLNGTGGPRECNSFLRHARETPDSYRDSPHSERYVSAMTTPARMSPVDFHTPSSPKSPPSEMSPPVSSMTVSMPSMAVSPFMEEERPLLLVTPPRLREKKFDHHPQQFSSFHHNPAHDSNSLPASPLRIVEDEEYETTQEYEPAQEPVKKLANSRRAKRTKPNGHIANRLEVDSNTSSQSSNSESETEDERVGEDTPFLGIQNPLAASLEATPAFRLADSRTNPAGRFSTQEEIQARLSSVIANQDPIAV

Row | SMILES | composite z-score
1 | COc1cccc([C@H]2Oc3ccc(OC)cc3C(=NO[C@H](C)c3cn([C@H](CO)Cc4ccccc4)nn3)[C@@H]2O)c1 | -0.72
2 | COc1ccc(COC(=O)NN=C2C[C@@H](O)[C@@H](O)[C@@H]3[C@@H]4C(=O)N(c5cccc(Oc6ccccc6)c5)C(=O)[C@@H]4CC[C@@H]23)cc1 | -0.0521
3 | CO[C@@H]1COC(=O)CC=C[C@H](C)[C@H](OC)COC(=O)[C@H](C)NC(=O)CC=C[C@H]1C | -0.63
4 | O=C1C[C@@H](O)[C@@H](O)[C@@H]2[C@@H]3C(=O)N(C[C@@H]4CCCO4)C(=O)[C@@H]3CC[C@H]12 | 0.17
5 | COC(=O)[C@@H]1CC[C@@H](C)[C@H](c2ccc(Br)cc2)N1 | -0.303
6 | COC(=O)[C@@H]1CC[C@H](C)[C@@H](c2ccc(C)cc2)N1C(=O)c1ccc(C=NO[C@H](C)c2cn([C@@H]3COC[C@H]3O)nn2)cc1 | 0.122
7 | Cn1c(=O)n2n(c1=O)[C@H]1[C@H](O)[C@@H]3O[C@@H]3C(=NOCc3ccccc3)[C@H]1CC2 | -0.257
8 | CCOC(=O)NN=C1C[C@@H](O)[C@@H](O)[C@@H]2[C@@H]3C(=O)N(c4cccc(Oc5ccccc5)c4)C(=O)[C@@H]3CC[C@@H]12 | 0.823
9 | COC(=O)[C@H](C)NC(=O)CCC1CC(OC(=O)NCc2cccc3ccccc23)CC2(CCCC(COC(=O)NCC(c3ccccc3)c3ccccc3)O2)O1 (stereo partly specified) | 0.917
10 | Cc1ccc(S(=O)(=O)n2c3ccccc3c3nnc(C(=O)c4ccccc4)nc32)cc1 | -0.457
11 | COC(=O)C=CCCc1coc(C=CCNC(=O)OC)n1 | -0.0679
12 | CON=C1[C@H]2CCn3c(=O)n(-c4ccccc4)c(=O)n3[C@H]2[C@H](O)[C@@H]2O[C@H]12 | 0.0959
13 | CC(C)=CCCC(C)=CCON=C1C[C@@H](O)[C@@H](O)[C@@H]2[C@@H]3C(=O)N(C4CCCCC4)C(=O)[C@@H]3CC[C@@H]12 | -0.148
14 | O=C1[C@H]2[C@H]3[C@H](O)[C@H](O)CC(=NOC[C@@H](O)COCc4ccco4)[C@H]3CC[C@H]2C(=O)N1C[C@@H]1CCCO1 | -0.285
15 | O=C(NN=C1C[C@@H](O)[C@@H](O)[C@@H]2[C@@H]3C(=O)N(C[C@@H]4CCCO4)C(=O)[C@@H]3CC[C@@H]12)OCc1ccccc1 | -0.802
16 | COc1ccc(C#C[C@@H]2C=C[C@H](OC(C)=O)[C@@H](COC(C)=O)O2)cc1 | 0.198
17 | CC(C)CON=C1C[C@@H](O)[C@@H](O)[C@@H]2[C@@H]3C(=O)N(c4cccc(Oc5ccccc5)c4)C(=O)[C@@H]3CC[C@@H]12 | 0.61
18 | CCOC(=O)[C@H](CC(C)C)NC(=O)CCC1CC(OC(=O)NCc2cccc3ccccc23)CC2(CCCC(COC(=O)NCc3cccc(C(F)(F)F)c3)O2)O1 (stereo partly specified) | -0.0419
19 | C#CCCCON=C1C[C@@H](O)[C@@H](O)[C@@H]2[C@@H]3C(=O)N(Cc4ccccc4)C(=O)[C@@H]3CC[C@@H]12 | 0.0645
20 | COc1ccc(O[C@H]2C=C[C@@H](c3ccccc3)O[C@@H]2CON=CC[C@@H]2C=C[C@H](OC(C)=O)[C@@H](COC(C)=O)O2)cc1 | -0.364
21 | CC(C)(C)N1C(=O)[C@H]2[C@H]3[C@H](O)[C@H](O)CC(=O)[C@H]3CC[C@H]2C1=O | 0.354
22 | Cc1cc2c(nc1C)CCCCN2CC(C)ON=C[C@@H](C)[C@H](OCc1ccccc1)C(C)C (stereo partly specified) | -0.317
23 | C#CCCCON=C1C[C@@H](O)[C@@H](O)[C@@H]2[C@@H]3C(=O)N(CCC(=O)OCC)C(=O)[C@@H]3CC[C@H]12 | 0.64
24 | CCOC(=O)[C@H](CC(C)C)NC(=O)CCC1CC(OC(=O)NCc2cccc3ccccc23)CC2(CCCC(COC(=O)NCCOC)O2)O1 (stereo partly specified) | 1.27
25 | COc1ccc(COC(=O)NN=C2C[C@@H](O)[C@@H](O)[C@@H]3[C@@H]4C(=O)N(c5ccc(F)cc5F)C(=O)[C@@H]4CC[C@H]23)cc1 | 0.461

test system: Neuregulin-1 EGF-like domain; assay: small molecules binding NRG1 EGF domain – biochemical, small-molecule microarray, 635 nm fluorescence, primary screen (AID 1081); details: higher = more signal;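 note: binding of the protein to compounds printed on small-molecule microarray slides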

Row | SMILES | composite z-score
26 | CC(C)=NO[C@H](C)c1cn([C@H](CO)Cc2ccccc2)nn1 | 0.316
27 | CCOC(=O)[C@H](CC(C)C)NC(=O)CCC1CC(OC(=O)NCc2cccc3ccccc23)CC2(CCCC(COC(=O)NCCOc3ccccc3)O2)O1 (stereo partly specified) | 1.01
28 | O=C1C[C@@H](O)[C@@H](O)[C@@H]2[C@@H]3C(=O)N(C[C@@H]4CCCO4)C(=O)[C@@H]3CC[C@@H]12 | 0.459
29 | CCOC(=O)[C@H](CC(C)C)NC(=O)CCC1CC(OC(=O)NCc2cccc3ccccc23)CC2(CCCC(COC(=O)NCCc3ccc(Cl)cc3)O2)O1 (stereo partly specified) | 0.744
30 | CO[C@H]1COC(=O)CC=C[C@@H](C)[C@H](NS(=O)(=O)c2ccc(C)cc2)COC(=O)CCC[C@@H]1C | 0.185
31 | CO[C@H]1COC(=O)[C@H](C)NC(=O)CC=C[C@@H](C)[C@H](OC)COC(=O)[C@@H](OCc2ccccc2)C=C[C@@H]1C | -1.45
32 | CCCNC(=O)OC[C@H]1O[C@H](CCON=C(C)CCN2CCCc3nc(C)c(C)cc32)C=C[C@@H]1Oc1ccc(OC)cc1 | 0.685
33 | C#CCCCON=C1C[C@@H](O)[C@@H](O)[C@@H]2[C@@H]3C(=O)N(CC)C(=O)[C@@H]3CC[C@@H]12 | 0.636
34 | COC(=O)[C@H](C)NC(=O)CCC1CC(OC(=O)NCc2ccc3c(c2)OCO3)CC2(CCCC(COC(=O)NCC3CCCCC3)O2)O1 (stereo partly specified) | 1.18
35 | CO[C@H]1COC(=O)CC=C[C@@H](C)[C@H](OC)COC(=O)[C@@H]2CCCN2C(=O)CC=C[C@@H]1C | 0.87
36 | CON=C[C@@H](NS(=O)(=O)c1ccc(C)cc1)[C@H](C)C=CCC(=O)OC | 0.0812
37 | COc1cccc([C@H]2Oc3ccc(OC)cc3C(=NO[C@H](C)c3cn([C@H](CO)Cc4ccccc4)nn3)[C@@H]2O)c1 | -0.504
38 | COc1ccc(COC(=O)NN=C2C[C@@H](O)[C@@H](O)[C@@H]3[C@@H]4C(=O)N(c5cccc(Oc6ccccc6)c5)C(=O)[C@@H]4CC[C@@H]23)cc1 | -0.265
39 | CO[C@@H]1COC(=O)CC=C[C@H](C)[C@H](OC)COC(=O)[C@H](C)NC(=O)CC=C[C@H]1C | 0.347
40 | O=C1C[C@@H](O)[C@@H](O)[C@@H]2[C@@H]3C(=O)N(C[C@@H]4CCCO4)C(=O)[C@@H]3CC[C@H]12 | 0.723
41 | COC(=O)[C@@H]1CC[C@@H](C)[C@H](c2ccc(Br)cc2)N1 | -0.356
42 | COC(=O)[C@@H]1CC[C@H](C)[C@@H](c2ccc(C)cc2)N1C(=O)c1ccc(C=NO[C@H](C)c2cn([C@@H]3COC[C@H]3O)nn2)cc1 | 0.972
43 | Cn1c(=O)n2n(c1=O)[C@H]1[C@H](O)[C@@H]3O[C@@H]3C(=NOCc3ccccc3)[C@H]1CC2 | 0.0977

Row | SMILES | composite z-score
44 | CCOC(=O)NN=C1C[C@@H](O)[C@@H](O)[C@@H]2[C@@H]3C(=O)N(c4cccc(Oc5ccccc5)c4)C(=O)[C@@H]3CC[C@@H]12 | 0.81
45 | COC(=O)[C@H](C)NC(=O)CCC1CC(OC(=O)NCc2cccc3ccccc23)CC2(CCCC(COC(=O)NCC(c3ccccc3)c3ccccc3)O2)O1 (stereo partly specified) | 0.801
46 | Cc1ccc(S(=O)(=O)n2c3ccccc3c3nnc(C(=O)c4ccccc4)nc32)cc1 | 0.355
47 | COC(=O)C=CCCc1coc(C=CCNC(=O)OC)n1 | 0.492
48 | CON=C1[C@H]2CCn3c(=O)n(-c4ccccc4)c(=O)n3[C@H]2[C@H](O)[C@@H]2O[C@H]12 | 0.561
49 | CC(C)=CCCC(C)=CCON=C1C[C@@H](O)[C@@H](O)[C@@H]2[C@@H]3C(=O)N(C4CCCCC4)C(=O)[C@@H]3CC[C@@H]12 | 0.598
50 | O=C1[C@H]2[C@H]3[C@H](O)[C@H](O)CC(=NOC[C@@H](O)COCc4ccco4)[C@H]3CC[C@H]2C(=O)N1C[C@@H]1CCCO1 | 1.15
51 | O=C(NN=C1C[C@@H](O)[C@@H](O)[C@@H]2[C@@H]3C(=O)N(C[C@@H]4CCCO4)C(=O)[C@@H]3CC[C@@H]12)OCc1ccccc1 | 0.631
52 | COc1ccc(C#C[C@@H]2C=C[C@H](OC(C)=O)[C@@H](COC(C)=O)O2)cc1 | -0.0975
53 | CC(C)CON=C1C[C@@H](O)[C@@H](O)[C@@H]2[C@@H]3C(=O)N(c4cccc(Oc5ccccc5)c4)C(=O)[C@@H]3CC[C@@H]12 | 1.1
54 | CCOC(=O)[C@H](CC(C)C)NC(=O)CCC1CC(OC(=O)NCc2cccc3ccccc23)CC2(CCCC(COC(=O)NCc3cccc(C(F)(F)F)c3)O2)O1 (stereo partly specified) | 0.0188
55 | C#CCCCON=C1C[C@@H](O)[C@@H](O)[C@@H]2[C@@H]3C(=O)N(Cc4ccccc4)C(=O)[C@@H]3CC[C@@H]12 | -0.816
56 | COc1ccc(O[C@H]2C=C[C@@H](c3ccccc3)O[C@@H]2CON=CC[C@@H]2C=C[C@H](OC(C)=O)[C@@H](COC(C)=O)O2)cc1 | -0.216
57 | CC(C)(C)N1C(=O)[C@H]2[C@H]3[C@H](O)[C@H](O)CC(=O)[C@H]3CC[C@H]2C1=O | 0.725
58 | Cc1cc2c(nc1C)CCCCN2CC(C)ON=C[C@@H](C)[C@H](OCc1ccccc1)C(C)C (stereo partly specified) | -0.366
59 | C#CCCCON=C1C[C@@H](O)[C@@H](O)[C@@H]2[C@@H]3C(=O)N(CCC(=O)OCC)C(=O)[C@@H]3CC[C@H]12 | 0.685
60 | CCOC(=O)[C@H](CC(C)C)NC(=O)CCC1CC(OC(=O)NCc2cccc3ccccc23)CC2(CCCC(COC(=O)NCCOC)O2)O1 (stereo partly specified) | 0.931
61 | COc1ccc(COC(=O)NN=C2C[C@@H](O)[C@@H](O)[C@@H]3[C@@H]4C(=O)N(c5ccc(F)cc5F)C(=O)[C@@H]4CC[C@H]23)cc1 | 0.179
